Data reported in paper PMC5540273 (PLoS ONE, 2017).

The compounds below were run on MLK3. Details: concentration: 1 μM, replicates: in singlicate; n = 1.
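Further: KINOMEscan kinase panel screen.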

Row | Structure (SMILES) | %Inh [%]
1 | CCn1c(-c2cccnc2O)nc2cnccc21 [SB-736715] | 0
2 | Cl.Oc1ccc(-c2nc(-c3ccccc3)[nH]c2-c2ccncc2)cc1 [SB-428218] | 0
3 | CC(=O)Nc1nc2cnc(Nc3cc(NC(=O)c4cccc(CCC#N)c4)ccc3C)nc2s1 | 13
4 | O=S(=O)(c1ccc(-c2ccnc3[nH]ccc23)cc1)N1CCCC1 [GSK846226] | 0
5 | CN1C(=O)C(Nc2ccc(Cl)c(C(=O)O)c2)=C(c2ccc(Cl)cc2)C1=O [SB-404290] | 4
6 | Fc1cc(Cl)ccc1Nc1ccnc2cc(I)ccc12 [GW551191] | 0
7 | O=c1cc(N2CCOCC2)nc2n(Cc3cccc(Cl)c3Cl)ccn12 [GSK2286295] | 7
8 | Cn1ccc2ncnc(Oc3ccc(NC(=O)Nc4ccccc4)cc3)c21 | 19
9 | COc1cc(Nc2nccc(N3CCC(NC(=O)Nc4cc(C)ccc4C)C3)n2)cc(OC)c1OC (centres unmarked) [GSK1379762] | 23
10 | CC(C)(C)c1ccc(C(=O)Nc2cn3cc(Cl)ccc3n2)cc1 | 0
11 | COc1ccccc1CNC(=O)c1cc(C(=O)c2ccccc2C)c[nH]1 [GSK364507] | 0
12 | O=C(O)COc1ncnc2cc(-c3ccc4[nH]ncc4c3)sc12 | 0
13 | CS(=O)(=O)c1ccc(-c2nc3n(c2-c2ccncc2)CCC3)cc1 [SKF-105942] | 1
14 | Cc1c(Cn2ccn3c(=O)cc(N4CCOCC4)nc23)cccc1C(F)(F)F [GSK2289044] | 3
